Only some compounds are listed: those with a hit (about 5.4% of all), similar ones and a draw of the others.
APOBEC3A inh: human APOBEC3A DNA deaminase inhibition; P31941; recombinant A3A, FAM/TAMRA ssDNA deamination fluorescence; inhibition, % at 20 µM; actives 0.41% (n = 330,000); AID 493011;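 active means at least 40% inhibition at 20 µM here, with at most 30% in a related deaminase screen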;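 further: plate controls were A3A with DMSO for no effect and wells lacking A3A enzyme for full effect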
Target sequence (P31941 whole entry, looked up): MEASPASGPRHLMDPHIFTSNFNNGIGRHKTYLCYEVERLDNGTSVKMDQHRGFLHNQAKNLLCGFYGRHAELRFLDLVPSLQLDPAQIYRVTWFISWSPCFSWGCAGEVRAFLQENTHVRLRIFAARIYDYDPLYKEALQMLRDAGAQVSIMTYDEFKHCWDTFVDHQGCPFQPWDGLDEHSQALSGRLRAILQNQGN
ALR inh: human ALR oxidase inhibition via reduced H2O2 | inhibition, % (no concentration beside the values) | actives 3.8% (n = 290,000) | purified ALR, DTT oxidation, H2O2 HRP-luminol luminescence;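 active means mean replicate inhibition above about 79%, with every replicate also reaching it, limit read from the data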
Target sequence (P55789 whole entry, looked up): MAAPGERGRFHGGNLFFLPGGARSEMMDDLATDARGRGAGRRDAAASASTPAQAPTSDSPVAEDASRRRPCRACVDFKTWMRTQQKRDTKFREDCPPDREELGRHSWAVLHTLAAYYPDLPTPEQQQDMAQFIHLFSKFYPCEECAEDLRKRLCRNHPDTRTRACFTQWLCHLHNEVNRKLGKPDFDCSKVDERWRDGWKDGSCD
PHOSPHO1 block: blocks human PHOSPHO1 phosphatase activity; Q8TCT1; recombinant PHOSPHO1, absorbance phosphatase assay; inhibition, % at 13.3 µM; actives 1.1% (n = 290,000); AID 1565; in the data active means inhibition above about 60%
Target sequence (Q8TCT1 whole entry, looked up): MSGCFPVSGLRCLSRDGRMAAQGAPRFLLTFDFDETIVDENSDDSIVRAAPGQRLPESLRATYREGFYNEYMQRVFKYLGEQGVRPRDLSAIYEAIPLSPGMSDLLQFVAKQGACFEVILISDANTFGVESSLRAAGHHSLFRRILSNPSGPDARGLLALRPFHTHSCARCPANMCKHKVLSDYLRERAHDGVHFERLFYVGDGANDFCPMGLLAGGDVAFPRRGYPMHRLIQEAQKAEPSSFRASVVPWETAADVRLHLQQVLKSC
aDG glyco act: increases alpha dystroglycan glycosylation | actives 0.22% (n = 360,000) | activation, % at 10 µM | Pro5-aDG cells, alpha-DG glycosylation AlphaScreen (IIH6); 0% Pro5, 100% B10-LARGE cell signal;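 active means activation of at least 8% versus controls, or a plate z-score of at least 8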;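 further: Pro5 are CHO cells carrying HIG-tagged alpha-DG that lacks glycosylation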
rCAG RNA binder: binds r(CAG) RNA repeats; r(CAG) RNA repeat, TO-PRO-1 dye displacement fluorescence; AID 651821; actives 1.3% (n = 370,000); inhibition, % at 3 µM;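 active means inhibition above the plate cutoff, the mean of all test compounds on that plate plus 3 SD, cut at about 35% in these data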;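 further: 0% = DMSO alone and 100% = 100 µM mitoxantrone as full dye displacement; higher means more dye released from RNA so lower well fluorescence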
A3G deaminase: blocks human APOBEC3G single-stranded DNA deamination. actives 0.28% (n = 330,000). Q9HC16. inhibition, % at 20 µM. recombinant A3G, ssDNA deamination FAM/TAMRA fluorescence;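 active means inhibition of at least 40% at 20 µM, with no more than 30% in the related APOBEC3A deaminase screen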;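 further: plate controls were DMSO wells with A3G for no effect and wells lacking A3G enzyme for full effect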
* hit, by the source's call; ? = inconclusive; · = no result given.

SMILES | APOBEC3A inh | ALR inh | PHOSPHO1 block | aDG glyco act | rCAG RNA binder | A3G deaminase
Cc1oc(-c2ccccc2Cl)nc1CS(=O)(=O)CC(=O)NCCN1CCOCC1 | -1.1 | 93.4* | 12.3 | -0.2 | 1.6 | -0.1
C/C=C(\C)C(=O)OC1CC(C)(C)C[C@H]2C3=CC[C@@H]4[C@@]5(C)CCC(O[C@@H]6O[C@@H](C(=O)O)[C@@H](O)C(O[C@@H]7OC[C@H](O)[C@@H](O)[C@@H]7O[C@@H]7OC(CO)C(O)[C@@H](O)[C@@H]7O)C6O[C@@H]6OC(CO)C(O)C(O)C6O)[C@@](C)(CO)[C@@H]5CC[C@]4(C)[C@]3(C)CC(O)[C@@]12CO (some centres not stated) | 0.2 | 8.8 | · | 0.1 | 44.9* | 5.9
Cc1cc(/C=C2\SC(=O)N(C)C2=O)c(C)n1-c1ccc(O)cc1 | -5.6 | 14.9 | -2.7 | -0.3 | 6.1 | -1.9
O=C1CCCCC1CCS(=O)(=O)NCc1ccccc1 (configuration not stated) | · | · | · | · | 0.9 | ·
COc1ccc(-c2cc(C(=O)O)c(C)o2)cc1OC | 1.4 | -14.1 | -1.2 | 0.3 | 2.2 | -0.4
COc1ccc(S[C@]2(C(=O)N3CCN(C(C)=O)CC3)CC(=O)N(C(=O)CCc3ccccc3)[C@@H]2c2ccc(OC)cc2)cc1 | · | · | · | · | 9.8 | ·
COC(=O)n1c(=S)oc2cc(Cl)ccc21 | 1.3 | 96.2* | 44.9 | · | · | 6.2
C[C@@H]1CCN(C2CC2)S(=O)(=O)c2c(cccc2N2CCC[C@@H]2CO)O1 | · | · | · | · | 2.8 | ·
COC(=O)C1=C(C)N(Cc2ccc(C(F)(F)F)cc2)C(=NCc2ccccc2C(F)(F)F)NC1c1ccc(F)cc1 (configuration not stated) | · | · | · | · | 2.8 | ·
COCC(=O)Nc1cc(Cl)ccc1C | -1.4 | -4.3 | 16.2 | 0.0 | -1.8 | -0.1
COc1cc(/C=N/NC(=O)NC23CC4CC(CC(C4)C2)C3)ccc1O | 3.8 | 95.5* | 28.6 | 0.1 | 0.7 | 6.4
COc1ccc2c(c1OC)C(=O)N1N=C(c3ccc(O)cc3)CC21 (configuration not stated) | -2.8 | 99.3* | 21.6 | -0.5 | -1.7 | 2.8
Cc1nnc(NC(=O)c2ccccc2F)s1 | 2.3 | -12.2 | -3.3 | 0.1 | 1.0 | -1.4
COc1ccc(OC)c(NC(=O)CSc2nc3[nH]c(=O)[nH]c(=O)c3s2)c1 | · | · | · | -0.1 | 37.1* | ·
O=C(NCCc1ccccc1)C1Cc2c(-c3ccccc3Oc3ccccc3)ccnc2O1 (configuration not stated) | · | · | · | 1.3 | 3.6 | ·
Cc1ccc(Cl)cc1NC(=O)CSC(N)=O | -2.7 | 98.2* | 19.8 | -0.2 | 2.0 | -3.9
COc1cc(C2C(C(=O)c3ccc(C)o3)=C(O)C(=O)N2c2cc(C)on2)cc(Br)c1O (configuration not stated) | -20.7 | 25.5 | 13.9 | 2.9 | 8.5 | -11.7
C[C@H]1CN([C@@H](C)CO)C(=O)CCCn2nncc2CO[C@@H]1CN(C)Cc1ccccc1 | · | · | · | 0.2 | -1.2 | ·
CCN(CC)CCn1c(SCC(=O)NCc2ccccc2)nc2c(sc3ccccc32)c1=O | -0.7 | 96.5* | -12.4 | 0.3 | -2.3 | -9.2
O=C(O)c1cnc(-c2ccccc2)nc1Sc1ccccc1Cl | 4.1 | 98.2* | 8.1 | -0.4 | 22.0 | -2.1
CCc1c(C)nc(SCC(=O)c2ccc(C)c(C)c2)[nH]c1=O | -1.6 | -69.0 | 15.4 | 0.1 | -2.9 | -4.8
O=C(NC1CC1)c1ccc2sc([C@@H]3O[C@H](CO)[C@H](O)[C@H](O)[C@H]3O)nc2c1 | · | · | · | -0.2 | -0.9 | ·
NC(=S)NNC(=S)Nc1ccccc1 | -2.0 | 97.4* | 6.1 | 0.0 | -2.6 | 23.7
COc1ccc(S(=O)(=O)N2CCN=C2SCc2cccc(F)c2)cc1 | 2.1 | -5.3 | 61.0* | 0.0 | -2.7 | -0.1
O=C(Nc1ccc2snnc2c1)N1CCCCC1 | 3.1 | ? | -3.1 | -0.4 | -0.8 | -2.2
SMILES | APOBEC3A inh | ALR inh | PHOSPHO1 block | aDG glyco act | rCAG RNA binder | A3G deaminase
Oc1ccccc1N=Nc1ccccc1O | · | · | -26.9 | 1.1 | 8.0 | ·
COc1cc(-c2nc3ccccn3c2/N=C/c2cccc(F)c2)ccc1O | -0.4 | 77.6* | -28.5 | 0.0 | -1.5 | -2.7
Cc1ccc(OCc2nnc(SCC(=O)CC(=O)Nc3ccccc3)o2)cc1 | -1.9 | -11.2 | 73.4* | -0.1 | 14.2 | -6.2
CCC(C)[C@H](N)c1nnc(SCC(=O)c2ccc(Cl)cc2)o1 (some centres not stated) | -2.8 | 98.4* | 78.7* | 0.1 | 5.6 | -6.1
CCCCn1c(-c2ccoc2C)n[nH]c1=S | -0.2 | 30.1 | -3.3 | 0.0 | 10.7 | 35.8
CCN1CCCCC(NC(=O)c2ccccc2OC)C1=O (configuration not stated) | · | · | · | · | 1.0 | ·
COc1ccccc1NS(=O)(=O)c1cc(NC(=O)C(C)C)ccc1N1CCCCC1 | 1.7 | 6.2 | 4.2 | 0.0 | 6.3 | 20.9
CCn1c(=O)cc(SCC(=O)NCCCN2CCC(C)CC2)c2ccccc21 | 1.9 | -4.6 | 39.8 | -0.2 | -3.5 | -1.0
S=c1[nH]nc(Cc2n[nH]c(=S)n2-c2ccccc2)n1-c1ccccc1 | -4.3 | 93.4* | 11.4 | -0.1 | 3.7 | -3.1
COc1cccc(CNc2ccc(N3CCC(C)CC3)cc2)c1OC | 0.1 | 98.5* | -19.8 | -0.2 | 5.7 | -3.4
COc1ccc(C)cc1N1CC(C(=O)Nc2cccc(C(=O)NC3CC3)c2)CC1=O (configuration not stated) | · | · | · | -0.2 | 1.4 | ·
O=C1C(NC(=O)N2c3ccccc3C=Cc3ccccc32)CCCCN1Cc1ccc(Cl)cc1 (configuration not stated) | · | · | · | · | 9.9 | ·
Cc1ccccc1CC(=O)Nc1nnc(-c2cccnc2)s1 | · | · | · | · | 0.6 | ·
CCOC(=O)c1nnc(-c2ccccc2)nc1Sc1ccccc1Cl | -1.5 | 97.3* | -8.6 | -0.4 | 0.0 | -2.9
CS(=O)(=O)N(CC(=O)N/N=C/c1cccc2c1OCCO2)c1ccccc1Br | -1.1 | -1.7 | 60.1* | -0.6 | -1.4 | -0.3
COc1ccc(NC2CCCN(C(=O)c3ccc(OC)cc3OC)C2)cc1 (configuration not stated) | -0.7 | 99.2* | 6.1 | 0.2 | -10.4 | -3.2
Cc1ccc(-n2cc(CNCCN3CCOC3=O)c(-c3cccc(C)c3)n2)cc1 | -5.4 | · | 3.4 | 1.0 | -6.4 | -6.2
CN(C)c1cccc(C(=O)Nc2cccc(F)c2)c1 | 2.2 | 98.2* | 10.6 | -0.1 | 3.4 | 1.1
C#CCNc1cc(-c2ccccc2)nc2ncnn12 | 2.3 | -4.9 | -7.5 | 0.4 | -0.4 | 0.0
COC(=O)C(CC(C)C)NC(=O)CSc1nc(-c2ccccc2)c(C#N)c(=O)[nH]1 (configuration not stated) | 0.6 | 4.1 | 8.9 | 0.1 | 17.6 | -10.5
O=C(O)/C(=C\c1ccc(Cl)cc1)c1ccc(S(=O)(=O)N2CCCC2)s1 | 28.9 | 97.6* | · | -0.4 | 27.1 | 6.0
O=C(CCc1cn2ccccc2n1)NC1CCCc2c1cnn2-c1ccccc1F (configuration not stated) | -5.2 | -3.6 | 75.4* | -0.1 | -5.0 | -8.5
O=C(NC1CCCCN(Cc2cccc(F)c2)C1=O)c1ccc(-c2ccccc2)cc1 (configuration not stated) | · | · | · | · | 5.5 | ·
Cc1c2c(nc3nc4ccccc4n13)CC(C)(C)CC2=O | -2.5 | -9.8 | 13.9 | -0.1 | -0.1 | -4.7
COc1ccc([C@@H]2CC=C(C(=O)O)[C@H](c3ccccc3)N2S(=O)(=O)c2ccc(C)cc2)cc1OC | -2.3 | 4.1 | · | 0.0 | 23.0 | -5.7

Source: PubChem
